Rows were chosen to be rich in hits. Some 8% of all compounds tested hit in one or more screens of this group.
KB-V1 cytotox: kills drug-selected multidrug resistant KB-V1 cells; actives 3.4% (n = 400,000); Potency, µM (top dose mostly 46.1 µM), hits mostly cytotoxic; KB-V1 MDR cells viability, CellTiter-Glo, 72 h; AID 1347076; further: on the % scale 0 is the no-effect control and ±100 the full control effect; nearly all actives have a fitted effect of over 60% in size
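Readout: CellTiter-Glo luminescence, 10 min after addition. Cells: KB-V1 MDR subline, 72 h at 37 degrees C with compound. Analysis: corrected, normalized data fitted to concentration-effect curves.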
MCF10A rereplic: inducers of DNA re-replication in MCF 10A breast cells; MCF 10A DNA re-replication, Hoechst nuclear intensity, 48 h; actives 2.9% (n = 350,000); Potency, µM (titrated, usually from 46.1 µM), for inactives: at the highest dose activity, positive = re-replication, actives largely listed as activators; further: % of control where 0% means no effect; nearly all actives have a fitted effect of over 50% in size
HT1080NT lethal: kills 2HG-producing HT-1080-NT fibrosarcoma cells. Potency, µM (titrated, usually from 46.1 µM), without a hit: at the highest dose activity, negative = less viability, most hits filed as cytotoxic. actives 1.6% (n = 360,000). HT-1080-NT fibrosarcoma viability, CellTiter-Glo ATP luminescence, 48 h;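 further: NT is the 2HG producing partner of a matched IDH1 knockdown line; 0% = DMSO-treated cells and -100% = media-only wells without cells; nearly all actives have a fitted effect of over 55% in size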
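Viability by CellTiter-Glo luminescence after 48 h compound exposure at 37C of HT-1080-NT cells (750/well, RPMI, 5% FBS). % activity scaled between DMSO wells and medium-only wells, then curve-fitted and categorized by curve class.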
KB-3-1 cytotox: kills parental KB-3-1 adenocarcinoma cells. KB-3-1 viability, CellTiter-Glo ATP luminescence, 72 h. Potency, µM (top dose mostly 46.1 µM), usual class: cytotoxic. actives 1.4% (n = 400,000); further: on the % scale 0 is the no-effect control and ±100 the full control effect; nearly all actives have a fitted effect of over 60% in size
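Parental KB-3-1 adenocarcinoma cells in phenol-red-free DMEM with 10% FBS were pin-treated with compounds at several concentrations, incubated 72 h at 37 °C, and viability read by CellTiter-Glo luminescence; concentration-effect curves were fitted after normalization.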
HT1080 IDH1KD tx: HT-1080 IDH1 knockdown cell toxicity (counter line). HT-1080 IDH1 knockdown viability, ATP luminescence, 48 h. Potency, µM (highest dose often 46.1 µM), for the others: at the top dose activity, negative = toxicity, hits mostly cytotoxic. actives 2% (n = 360,000). AID 686971;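 further: 0% = DMSO wells and -100% = cell-free medium wells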
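Cytotoxicity counter-line: IDH1KD HT-1080, 48 h, CellTiter-Glo. Curves classed by r2, magnitude and activity.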
SW480 rereplic: induces DNA re-replication in SW480 colon adenocarcinoma cells; actives 1.8% (n = 340,000); SW480 DNA re-replication, Hoechst DNA content imaging, 48 h; Potency, µM (doses to about 46.1 µM), for the others: at the highest dose re-replication activation, actives largely listed as activators; further: % of control where 0% means no effect; nearly all actives have a fitted effect of over 55% in size
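Cells (250 per well) received 23 nL compound or DMSO by pin tool and were kept 48 hr at 37 C, 5% CO2. Nuclei were then stained with Hoechst for 40 min and scanned for DNA content.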
An asterisk follows results filed as active; i = inactive; ? = inconclusive; . = no result given; [ ] = dose if it differs, or a comment. The call rests on the fitted dose curve; in most records, active means well fitted curve in the direction sought with a large enough effect; inconclusive means small, poorly fitted or top-dose-only effect, or another doubt; inactive means no such curve, though single readings can be large; an effect the other way counts as inactive or inconclusive. Potency means the concentration at half of the fitted maximal effect.

SMILES	KB-V1 cytotox	MCF10A rereplic	HT1080NT lethal	KB-3-1 cytotox	HT1080 IDH1KD tx	SW480 rereplic
Cc1cc(C(=O)CSCCCn2c(=O)[nH]c3ccccc32)c(C)n1C	i	-1%	0%	i	3%	-3%[9.22 µM]
Cc1cc(NC(=O)CSc2nccn2-c2cccc(C)c2C)no1	10µM*	?	?	?	?	?
CCNc1nc(NC(C)C)nc(Nn2cnnc2)n1	i	1%	8%	i	7%	-5%
CCc1ccccc1NC(=S)NC1CC2CCCC(C1)N2Cc1cccs1 (configuration not stated)	?	0%	?	i	?	-7%
C=C1C=C(C(F)F)n2ncc(C(=O)Nc3ccc(N(CC)CC)cc3)c2N1	i	.	.	?	.	.
COc1ccccc1-c1ncn(Cc2cccc(-c3ccccc3)c2)c1-c1cc(C)cc(C)c1	16µM*	.	?	?	?	.
CCOC(=O)CSc1nc2c([nH]c3ccccc32)c(=O)n1-c1ccc(OCC)cc1	i	.	.	i	.	.
CCc1ccccc1Nc1nc(N)nc(COC(=O)c2cccn2C)n1	15µM*	?	?	i	6.3µM*	13%
CCOC(=O)c1cc2c(=O)n3ccccc3nc2n(CC2CCCO2)c1=NC(C)=O (configuration not stated)	?	?	-7%	i	-4%	?
COc1ccc(C2CC(=O)c3c(O)cc(O)cc3O2)cc1O (configuration not stated)	i	-6%	0%	i	15%	-2%
Cc1ccccc1Oc1nc(-c2ccccn2)nc2ccccc12	9.2µM*	14%	?	i	-27%	1%
CCCOc1ccc(C(=O)CCC(=O)NNC(=O)c2ccncc2)cc1	5.8µM*	-2%	4%	?	-1%	2%
CCc1ccc(N(CC)C(=O)Cn2cnc3sc(C)c(S(=O)(=O)N4CCN(c5ncccn5)CC4)c3c2=O)cc1	i	.	.	i	.	.
O=C(CCl)Nc1cccc(Oc2cnccn2)c1	?	?	?	21µM*	?	51%
CCC1=NN(C(=O)CCc2ccccc2)C(O)(C(F)(F)F)C1 (configuration not stated)	i	?	-3%	i	?	3%
O=C(Nc1cccc(Cl)c1N1CCCC1)c1ccc(Br)o1	?	?	8%	i	1%	17%
CCCc1cc(CN(C)C(=O)CC2C(=O)NCCN2Cc2ccccc2C)[nH]n1 (configuration not stated)	i	2%	7%	i	5%	-4%
CN(C)c1ccc(CNC(=O)CCCN2C(=O)c3cccnc3Oc3ccc(Cl)cc32)cc1	i	.	.	i	.	.
c1ccc2c(c1)C1=NCCN1c1ccccc1-2	12µM*	.	?	?	16µM*	.
O=[N+]([O-])c1cccc(NC(=S)Nc2nc(-c3ccccc3Cl)cs2)c1	i	?	?	?	18µM*	22%
O=C(CCl)Nc1ccc(N2CCCCCC2)cc1	i	15µM*	23µM*	?	18µM*	21µM*
Cc1ccc(Cl)cc1N1CCN(S(=O)(=O)c2ccc3[nH]c(=O)ccc3c2)CC1	i	23µM*	?	i	?	1%
N#Cc1c(N)n(-c2cccc(C(=O)O)c2)c2nc3ccccc3nc12	i	21µM*	2%	i	-2%	?
COc1ccc(C2=CC(c3ccc(C)cc3)n3nnnc3N2)cc1 (configuration not stated)	?	7%	?	i	?	-2%
COc1ccc(C2=Nn3c(nnc3-c3ccncc3)SC2)cc1OC	i	?	?	?	?	16µM*
SMILES	KB-V1 cytotox	MCF10A rereplic	HT1080NT lethal	KB-3-1 cytotox	HT1080 IDH1KD tx	SW480 rereplic
O=c1[nH]ncc(N/N=C\c2ccncc2)c1Cl	21µM*	15%	6%	i	2%	4%
COc1ccc(C2=CC(c3ccc(OC)c(OC)c3)n3nnnc3N2)c(OC)c1 (configuration not stated)	i	18%	1%	i	-3%	?
N#C/C(=C\c1ccc(-c2ccccc2)cc1)c1nc(-c2ccco2)cs1	i	23µM*	22%	i	27%	1%
CCn1c(Cc2cccc3ccccc23)nnc1SCC(=O)Nc1nccs1	18µM*	-2%	-10%	i	3%[9.24 µM]	-7%
CC1CCN(c2oc(-c3ccc(OCc4ccccc4Cl)cc3)nc2C#N)CC1	i	.	.	i	.	.
CCN(CC)S(=O)(=O)c1ccc(C(=O)OCC(=O)N2CCOCC2)cc1	i	-2%	-6%	i	1%	-5%
Cc1ccc2nc(SCC(=O)Nc3cccc([N+](=O)[O-])c3)[nH]c2c1	15µM*	-2%	-16%	i	?	0%
CCN(CC)CCNC(=O)c1ccc(NC(=O)c2ccc(S(=O)(=O)N3CCCCCC3)cc2)cc1	?	22%	-7%	?	-3%	13%
Cc1cccc(NC(=O)/C=C/c2ccc([N+](=O)[O-])s2)c1	4.6µM*	2.3µM*	2.9µM*	5.8µM*	4.1µM*	6.5µM*
CC(C)C(=O)N1CCC(c2nc(-c3ccc(S(=O)(=O)N4CCN(C)CC4)cc3)no2)CC1	i	-8%	6%	i	5%	-4%
Cc1cc(C)c(S(=O)(=O)c2ccccc2C)c(Oc2ccccc2)n1	21µM*	9%	2%	?	-2%	-4%
Cc1cc(C)c(C)c(S(=O)(=O)N2CCC(C(=O)N3CCN(c4ccc(F)cc4)CC3)CC2)c1C	i	15%	-7%	i	0%	23%
COc1ccc(S(=O)(=O)N(CC(=O)Nc2ccc(S(=O)(=O)N3CCOCC3)cc2)c2ccccc2)cc1	5.2µM*	7%	-11%	?	-15%	-2%
Cc1ccc(C)c(S(=O)(=O)N2CCCCC2CCNC(=O)C(=O)NCc2ccncc2)c1 (configuration not stated)	2.3µM*	9%	9%	?	-3%	-2%
COc1ccc(CCNC(=O)C(C)n2c(=O)cc(C(F)(F)F)c3c(C)nn(C)c32)cc1OC (configuration not stated)	i	.	.	i	.	.
O=C1Nc2cccnc2N(C(=O)CCl)c2ccccc21	16µM*	15µM*	?	21µM*	16µM*	15µM*
Cc1cccc(C)c1NC(=O)CCCSc1nc2ccccc2s1	i	?	0%	i	1%	0%

Compound activity as filed in PubChem BioAssay.
